The text below walks through data of PubChem BioAssay (Tox21).

Assay [1] in a line: A CellTox Green Cytotoxicity Assay to monitor cytotoxicity in HEK293 cells - 32 hour (AID 1224881). Note: nearly all actives have a fitted effect of over 40% in size. Put shortly: (§1)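 Fluorescence intensity, read at 0, 8, 16, 24, 32 and 40 h of compound treatment, reflected dye binding to DNA of dead HEK293 cells; compounds (23 nL, DMSO) were added 5 h after plating cells with reagent.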
Assay [2] is described as follows: A CellTox Green Cytotoxicity Assay to monitor cytotoxicity in HepG2 cells - 0 hour (AID 1224882). Note: nearly all actives have a fitted effect of over 35% in size. The essentials:
(§2)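 Using 1536-well format, dye-containing HepG2 suspension was seeded, allowed 5 h at 37 C/5% CO2, dosed by pintool with compounds, positive and negative controls, and imaged for fluorescence across 40 h.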

The nature of assay [3]: A CellTox Green Cytotoxicity Assay to monitor cytotoxicity in HepG2 cells - 32 hour (AID 1224883). Note: nearly all actives have a fitted effect of over 50% in size. The essentials:
as §2

Assay [4] can be described thus: A CellTox Green Cytotoxicity Assay to monitor cytotoxicity in HEK293 cells - 8 hour (AID 1224884). Note: nearly all actives have a fitted effect of over 35% in size. The essentials:
as §1

Assay [5] is described as follows: qHTS RealTime-Glo MT Cell Viability Assay in HEK293 cells - 24 hour (AID 1224886). Note: top concentration of the series differs between compounds; nearly all actives have a fitted effect of over 50% in size. The essentials: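 Viability tracked continuously by luminescence as live cells reduce a prosubstrate for NanoLuc; HEK293 cells preincubated 5 h, compound-treated at 37 C, and read at 0, 8, 16, 24, 32 and 40 h.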
(In general: In qHTS, concentration-response curves come from the screen itself.)

The nature of assay [6]: qHTS RealTime-Glo MT Cell Viability Assay in HEK293 cells - 8 hour (AID 1224887). Note: top concentration of the series differs between compounds; nearly all actives have a fitted effect of over 50% in size. Put shortly: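 Viable HEK293 cells reduce a cell-permeant prosubstrate; the product diffuses out and is consumed by NanoLuc in the medium to give light. Compounds went in after a 5 h incubation and plates were read over the treatment course.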
The nature of assay [7]: A CellTox Green Cytotoxicity Assay to monitor cytotoxicity in HEK293 cells - 16 hour (AID 1224888). Note: nearly all actives have a fitted effect of over 35% in size. Put shortly: as §1
The nature of assay [8]: qHTS RealTime-Glo MT Cell Viability Assay in HepG2 cells - 0 hour (AID 1224889). Note: nearly all actives have a fitted effect of over 50% in size. Put shortly:
(§3)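 Viability was tracked continuously by NanoLuc luminescence from prosubstrate reduced by living HepG2 cells, at successive time points over 40 h of compound exposure. Cells with reagent were preincubated 5 h at 37 °C before compound addition.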

Assay [9] is described as follows: A CellTox Green Cytotoxicity Assay to monitor cytotoxicity in HepG2 cells - 8 hour (AID 1224890). Note: nearly all actives have a fitted effect of over 45% in size. The essentials:
as §2

Assay [10] in a line: qHTS assay to identify small molecule antagonists of the estrogen receptor alpha (ER-alpha) signaling pathway using the BG1 cell line in the presence of 0.1 nM 17-beta-estradiol - cell viability counter screen (AID 1259241). Note: nearly all actives have a fitted effect of over 40% in size. Put shortly: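 Estradiol-stimulated (0.1 nM) VM7Luc4E2 cells exposed to compounds 22 hr; viability measured by fluorescence of cleaved CellTiter-Fluor substrate after 30 min.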

Assay [11] can be described thus: qHTS assay to identify small molecule antagonists of the androgen receptor (AR) signaling pathway using the MDA cell line in the presence of 0.5 nM R1881 - cell viability counter screen (AID 1259242). Note: nearly all actives have a fitted effect of over 45% in size. Put shortly:
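Viability of MDA-kb2 cells was multiplexed with the luciferase AR readout; after 16 hr with compounds and R1881 at 0.5 nM final, CellTiter-Fluor fluorescence was recorded.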

Assay [12] concerns the target Estrogen receptor (Homo sapiens) (UniProt P03372). As to the kind of experiment: qHTS assay to identify small molecule antagonists of the estrogen receptor alpha (ER-alpha) signaling pathway using the BG1 cell line in the presence of 0.1 nM 17-beta-estradiol (AID 1259244). Note: nearly all actives have a fitted effect of over 50% in size. Put shortly:
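Estradiol at 0.1 nM (final) stimulates the endogenous ER-alpha of VM7Luc4E2 cells carrying an ERE-driven luciferase; compounds are co-incubated 22 h at 37C and luciferase output quantified by luminescence.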

The nature of assay [13]: qHTS assay to identify small molecule phospholipidosis (PLD) inducers (AID 1259344; active = well fitted curve in the direction sought with a large enough effect; an effect the other way counts as inactive or inconclusive). Put shortly: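 Phospholipidosis is scored by imaging LipidTOX-stained pits in HepG2 cells exposed to compound for 24 h at 37 C; pit counts and integrated intensities per well and per cell serve as outputs.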
Assay [14] can be described thus: qHTS assay to identify small molecule HDAC inhibitors (AID 1259364). For activity change, negative = inhibition: top concentration of the series differs between compounds. Note: potency is the fitted concentration of half-maximal effect.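 Note: wild-type HCT-116 cells with endogenous class I/II HDAC activity; nearly all actives have a fitted effect of over 45% in size.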 The essentials:
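Read-out: luminescence of HDAC-Glo I/II reagent, 30 min RT, reflecting class I/II deacetylase activity in whole HCT-116 cells pre-exposed 2 h to DMSO-dissolved compounds.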

Assay [15] is described as follows: qHTS assay to identify small molecule HDAC inhibitors - cell viability counter screen (AID 1259365). Put shortly:
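After overnight seeding at 1,500 cells per well, wild-type HCT-116 cultures took up compounds in DMSO for 2hr at 37 C. Viable cell content came from luminescence with CellTiter-Glo.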

Assay [16] can be described thus: qHTS assay to identify small molecule agonists of the sonic hedgehog signaling (Shh) pathway - cell viability counter screen (AID 1259366). Note: nearly all actives have a fitted effect of over 50% in size. The essentials: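 Same-well cytotoxicity read. Gli1-Luc reporter 3T3 cells; compounds 24hr, 37C/5% CO2; CellTiter-Fluor fluorescence.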
A short description of assay [17]: qHTS assay to identify small molecule agonists of the sonic hedgehog signaling (Shh) pathway (AID 1259368; calls by dose curve;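 note: NIH/3T3-derived 3T3Gli1-Luc cells carrying a stable Gli1-driven firefly luciferase reporter; series mostly up to about 92 µM; nearly all actives have a fitted effect of over 15% in size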). Put shortly:
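A Gli1 transcriptional response element controlled firefly luciferase in 3T3Gli1-Luc cells. Compounds and a positive control were added 4 hr after plating, and cells were incubated a further 24 hr at 37 C before luminescence detection.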

The nature of assay [18]: qHTS RealTime-Glo MT Cell Viability Assay in HepG2 cells - 16 hour (AID 1224885). Note: nearly all actives have a fitted effect of over 50% in size. The essentials:
as §3

Assay [19] in a line: qHTS assay to identify small molecule antagonists of the sonic hedgehog signaling (Shh) pathway - cell viability counter screen (AID 1259367). Note: nearly all actives have a fitted effect of over 55% in size. Put shortly:
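Cells: 3T3 Gli1-Luc, 2,000/well, 4 hr pre-incubation. Compounds in DMSO, then conditioned medium. Incubation 24 hr, 37C, 5% CO2. CellTiter-Fluor at 23 hr, 1 hr, fluorescence.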

Assay [20] has as its target Androgen receptor (Homo sapiens) (UniProt P10275). As to the kind of experiment: qHTS assay to identify small molecule antagonists of the androgen receptor (AR) signaling pathway using the MDA cell line in the presence of 0.5 nM R1881 (AID 1259243). Note: nearly all actives have a fitted effect of over 50% in size. Put shortly: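 Reporter cells cultured without CO2 receive test chemicals, then 0.5 nM R1881 final; after 16 hr at 37C, ONE-Glo is added and light output recorded.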

Structures are written as SMILES. Unmarked numbers belong to inactive results. Results filed as inconclusive are left out. Calls of active or inactive are those of the source. Unless noted, calls come from the whole dose curve; as a rule, active = well fitted curve in the direction sought with a large enough effect in the repeat runs; inconclusive = weak or mixed curves; inactive = no such curve, though single readings can be large; an effect the other way counts as inactive or inconclusive.
% is set by controls: 0 for no effect and ±100 for the full control effect.

Chain of Estrogen receptor (Homo sapiens) (P03372 whole entry, looked up): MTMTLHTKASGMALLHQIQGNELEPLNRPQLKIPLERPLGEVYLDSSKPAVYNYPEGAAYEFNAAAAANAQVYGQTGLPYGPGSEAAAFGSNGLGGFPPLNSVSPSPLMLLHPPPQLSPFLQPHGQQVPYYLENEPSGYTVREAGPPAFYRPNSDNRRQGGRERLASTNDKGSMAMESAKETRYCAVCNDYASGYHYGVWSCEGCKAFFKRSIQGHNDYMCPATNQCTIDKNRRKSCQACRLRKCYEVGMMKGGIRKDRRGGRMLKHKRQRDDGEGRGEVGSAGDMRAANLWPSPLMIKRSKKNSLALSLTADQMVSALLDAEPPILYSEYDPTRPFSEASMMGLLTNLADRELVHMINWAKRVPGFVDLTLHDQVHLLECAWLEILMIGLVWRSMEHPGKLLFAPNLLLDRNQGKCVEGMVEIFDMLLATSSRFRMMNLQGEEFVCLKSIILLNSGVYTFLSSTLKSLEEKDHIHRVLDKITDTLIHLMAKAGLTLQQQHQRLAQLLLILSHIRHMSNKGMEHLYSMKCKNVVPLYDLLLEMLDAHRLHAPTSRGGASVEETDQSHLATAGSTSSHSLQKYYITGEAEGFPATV
Chain of Androgen receptor (Homo sapiens) (P10275 whole entry, looked up): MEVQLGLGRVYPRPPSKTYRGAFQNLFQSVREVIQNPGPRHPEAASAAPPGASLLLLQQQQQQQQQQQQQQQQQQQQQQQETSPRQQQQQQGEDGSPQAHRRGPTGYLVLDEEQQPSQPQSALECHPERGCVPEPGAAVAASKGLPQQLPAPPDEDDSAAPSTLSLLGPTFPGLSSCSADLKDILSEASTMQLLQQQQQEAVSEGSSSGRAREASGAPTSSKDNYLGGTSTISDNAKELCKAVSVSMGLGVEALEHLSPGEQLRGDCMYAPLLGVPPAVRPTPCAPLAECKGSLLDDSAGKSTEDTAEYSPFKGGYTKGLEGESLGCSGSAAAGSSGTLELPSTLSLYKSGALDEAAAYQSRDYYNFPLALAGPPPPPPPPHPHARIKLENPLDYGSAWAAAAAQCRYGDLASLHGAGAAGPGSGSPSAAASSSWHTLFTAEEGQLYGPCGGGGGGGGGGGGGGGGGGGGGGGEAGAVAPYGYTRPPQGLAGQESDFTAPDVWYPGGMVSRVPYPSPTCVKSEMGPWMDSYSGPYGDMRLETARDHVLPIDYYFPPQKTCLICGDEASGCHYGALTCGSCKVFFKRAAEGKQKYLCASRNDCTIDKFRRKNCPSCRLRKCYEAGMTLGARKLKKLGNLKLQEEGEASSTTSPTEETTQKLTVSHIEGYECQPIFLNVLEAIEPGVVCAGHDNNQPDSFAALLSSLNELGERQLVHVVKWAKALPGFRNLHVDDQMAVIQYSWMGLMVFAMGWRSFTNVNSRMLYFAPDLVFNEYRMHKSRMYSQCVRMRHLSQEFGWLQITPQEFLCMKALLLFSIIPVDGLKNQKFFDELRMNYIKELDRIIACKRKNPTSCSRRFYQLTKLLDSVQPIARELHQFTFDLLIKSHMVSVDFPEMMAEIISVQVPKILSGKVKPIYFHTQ

On to `O=C1OC(c2ccc(O)c(S(=O)(=O)O)c2)(c2ccc(O)c(S(=O)(=O)O)c2)c2c(Br)c(Br)c(Br)c(Br)c21`, for which the Potency result in assay [1], in assay [3], in [4], in assay [5], in assay [6] and in assay [7] was “inactive” in each case. Moreover, the Potency entry in assay [8], in assay [9], in assay [12], in assay [14] and in assay [16] was “inactive” each time. Besides, the result in assay [2], in [10], in assay [11], in assay [13], in assay [15] and in assay [17] was inactive.
`Nc1n[nH]c(N)n1`: the Potency entry in [1], in [3], in assay [4], in assay [18], in [6] and in assay [7] was “inactive” each time. Also, the Potency entry in assay [8], in [9], in assay [14], in [16] and in [19] was “inactive” each time. The call in assay [2], in assay [10], in assay [11], in assay [15] and in assay [17] was inactive.
On to `CC(C)(C)C(=O)C(Oc1ccc(Cl)cc1)n1cncn1` (stereo not given), for which the Potency entry in assay [1], in assay [3], in assay [4], in assay [18], in [6] and in assay [8] was “inactive” each time. The Potency entry in assay [9], in assay [12], in assay [14], in assay [16] and in [19] was “inactive” throughout. In addition, the molecule was classed as inactive in assay [2], in [10], in [11], in assay [15] and in assay [17].
`c1coc(-c2nc3ccccc3[nH]2)c1`: the Potency entry in [1], in assay [3], in assay [4], in [18], in [8] and in [9] was “inactive” throughout. Moreover, the Potency result in [12], in assay [16] and in assay [19] was “inactive” each time. Also, the result in assay [2], in assay [10], in assay [11], in assay [15] and in assay [17] was inactive. Moreover, the Potency in assay [14] is 611 nM (active).
Turning to `CC1=C(C(=O)O)N2C(=O)[C@@H](N)[C@H]2SC1`, the cytotoxicity increase is -10.4% [at 15.8 µM] in assay [1], -8.31% [at 15.8 µM] in assay [3], -10.6% [at 15.8 µM] in assay [4] and -7.33% [at 15.8 µM] in assay [9]. The cytotoxicity in assay [2] is -6.07% [at 15.8 µM]. Further, the activity change, negative = cytotoxicity in [5] is -0.764% [at 15.8 µM]; in assay [6], -0.746% [at 15.8 µM]; in assay [8], -0.386% [at 15.8 µM]; in assay [10], 0.956% [at 19 µM]; in assay [15] it was 3.22% [at 19 µM]. For the same molecule, the activity change in assay [7] was -1.57% [at 15.8 µM, active compounds read high]; in assay [17], 0.0682% [at 18.9 µM]. In addition, the viability change, negative = cytotoxic in assay [11] was 2.31% [at 19 µM]; in assay [16], -3.69% [at 19 µM]; in assay [19], 2.83% [at 19 µM]. In addition, the activity, negative = inhibition in assay [20] was 15.5% [at 19 µM]. Also, the results for the activity change, negative = inhibition in assay [12] and in assay [14] were 0.965% [at 19 µM] and 5.61% [at 19 µM], respectively.
For the molecule `CN1C[C@@H](NS(=O)(=O)N(C)C)C[C@@H]2c3cccc4c3c(cn4C)C[C@H]21`, the Potency result in [1], in assay [3], in assay [4], in assay [18], in [6] and in assay [7] was “inactive” each time. The Potency result in assay [8], in assay [9] and in assay [14] was “inactive” throughout. For the same molecule, the outcome in [2], in [10], in assay [11], in [13], in [15] and in [17] was inactive.
On to `CCOP(=S)(OCC)SCSc1ccc(Cl)cc1`, for which the Potency entry in assay [1], in assay [3], in assay [4], in assay [18], in assay [6] and in [7] was “inactive” each time. Further, the Potency result in assay [8], in assay [9], in assay [12], in assay [14], in [16] and in [19] was “inactive” each time. The result in [2], in [10], in assay [11], in [15] and in assay [17] was inactive. Besides, the PLD induction in assay [13] was -3.38% [at 7.66 µM].
For the molecule `COC(=O)C(C)Oc1ccc(Oc2ccc(Cl)cc2Cl)cc1` (stereo not given), the Potency result in [1], in assay [3], in [4], in assay [18], in assay [6] and in assay [7] was “inactive” each time. The Potency result in assay [8], in assay [9], in assay [14], in assay [16] and in assay [19] was “inactive” in each case. The molecule was called inactive in [2], in assay [10], in assay [11], in [15] and in assay [17].
In the case of `CCN(CC)C(=O)[C@@H]1C=C2c3cccc4[nH]cc(c34)C[C@H]2N(C)C1`, the Potency result in [1], in assay [3], in assay [4], in [18], in assay [6] and in [7] was “inactive” each time. In addition, the Potency result in assay [8], in [9], in assay [12] and in [14] was “inactive” in each case. The outcome in assay [2], in [11], in [13], in [15] and in [17] was inactive.
As to `OCCSCSCCO`, the Potency entry in [1], in assay [3], in assay [4], in assay [18], in [6] and in assay [7] was “inactive” throughout. The Potency result in assay [8], in [9], in assay [12], in [14], in assay [16] and in [19] was “inactive” each time. The call in [2], in assay [10], in assay [11], in assay [15] and in assay [17] was inactive.
For the molecule `C[C@]12CC[C@H]3[C@@H](CC=C4C[C@@H](O)CC[C@@]43C)[C@@H]1CC[C@@H]2O`, the Potency entry in assay [1], in assay [3], in assay [4], in assay [18], in [6] and in [7] was “inactive” throughout. The Potency result in assay [8], in [9], in [14], in [16] and in [19] was “inactive” throughout. Moreover, the outcome in assay [2], in assay [10], in assay [11], in assay [13], in assay [15] and in assay [17] was inactive.
